# Active and inactive are the calls of the source.
# Test: cell viability in Huh7 cells, primary screen, cytotoxicity control for HCV replication inhibitor project, CellTiter-Glo luminescence, basal, 48 h (AID 1143);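 further: Huh7 hepatoma cells carrying a hepatitis C replication reporter with no stimulus; test concentration not given here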
# Details: Huh7 HCV replicon, higher = more signal, called active from +8 up or from −8 down
row,SMILES,z-score
1,COCCOC(=O)N1C(=O)[C@@]2(c3cc(C#CCCO)ccc31)[C@H](C(=O)N1CCc3cc(OC)c(OC)cc3C1)[C@H]1C(=O)O[C@H](c3ccccc3)[C@H](c3ccccc3)N1[C@@H]2c1ccccc1OCCO,-1.84 (inactive)
2,[N-]=[N+]=NCc1ccccc1[C@H]1OC(c2ccc(OCCCO)cc2)=N[C@@]1(Cc1ccccc1)C(=O)N1CCOCC1,-3.73 (inactive)
3,C=CCOC(=O)[C@H]1[C@@H]2C(=O)O[C@@H](c3ccccc3)[C@@H](c3ccccc3)N2[C@@H](c2ccc(OCCOC(=O)[C@@H]3C[C@@H]4C(=O)N[C@@H](CC(C)C)C(=O)N4[C@@H]3c3ccc(O)cc3)cc2)[C@]12C(=O)Nc1ccc(I)cc12,-0.901 (inactive)
4,COCCOC(=O)N1C(=O)[C@@]2(c3cc(C#CCC(C(=O)OC)C(=O)OC)ccc31)[C@H](C(=O)N1CCc3cc(OC)c(OC)cc3C1)[C@H]1C(=O)O[C@H](c3ccccc3)[C@H](c3ccccc3)N1[C@@H]2c1ccc(O)cc1,-0.607 (inactive)
5,O=C1c2ccccc2[C@@]2(Cc3ccccc3N(Cc3ccccc3)C2=O)[C@H](c2ccc(CO)cc2)N1Cc1ccccc1,0.579 (inactive)
6,CN(C)CCCC[C@@H]1NC(=O)[C@@H]2C[C@H](C(=O)NCCCCCCNC(=O)CS)[C@H](c3cccc(OCCO)c3)N2C1=O,0.425 (inactive)
7,CCCC[C@H]1OB(O)C[C@H]2C1=C(COC)C[C@H]1C(=O)C=CC(=O)[C@H]12,-1.06 (inactive)
8,C=C(/C(=C/C[C@@H](OC(C)=O)c1ccccc1OCCO)c1cc(C(=O)OC)ccc1OC)C(C)C,-1.94 (inactive)
